# HepG2 viability – kills HepG2 cells in TGF-b inhibitor counter-screen | HepG2 CAGA-GFP viability, ATP luminescence, 18 h | Potency, µM (highest dose often 46.1 µM), hits mostly cytotoxic | hit rate 0.76% among 410,000 | AID 588856
#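 CellTiter-Glo luminescence gave cytotoxicity after 18 hours at 37 degrees C. The cells were HepG2 CAGA-GFP in 1% FBS DMEM, stimulated with 500 pg/mL TGF-beta after compound addition. %Activity was normalised to no-cell wells (complete cell-killing) and DMSO (no toxicity), and curves were fitted and classified.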
# RORg inh – inhibitors of mouse ROR gamma transcriptional activity. Drosophila S2 Gal4-RORgamma UAS-luciferase reporter, 20 h. Potency, µM (top dose mostly 53.6 µM), actives largely listed as inhibitors. hit rate 5.4% among 310,000. AID 2551; note: nearly all actives have a fitted effect of over 60% in size
# Target sequence (P51450 whole entry, looked up, the tested form may be a part): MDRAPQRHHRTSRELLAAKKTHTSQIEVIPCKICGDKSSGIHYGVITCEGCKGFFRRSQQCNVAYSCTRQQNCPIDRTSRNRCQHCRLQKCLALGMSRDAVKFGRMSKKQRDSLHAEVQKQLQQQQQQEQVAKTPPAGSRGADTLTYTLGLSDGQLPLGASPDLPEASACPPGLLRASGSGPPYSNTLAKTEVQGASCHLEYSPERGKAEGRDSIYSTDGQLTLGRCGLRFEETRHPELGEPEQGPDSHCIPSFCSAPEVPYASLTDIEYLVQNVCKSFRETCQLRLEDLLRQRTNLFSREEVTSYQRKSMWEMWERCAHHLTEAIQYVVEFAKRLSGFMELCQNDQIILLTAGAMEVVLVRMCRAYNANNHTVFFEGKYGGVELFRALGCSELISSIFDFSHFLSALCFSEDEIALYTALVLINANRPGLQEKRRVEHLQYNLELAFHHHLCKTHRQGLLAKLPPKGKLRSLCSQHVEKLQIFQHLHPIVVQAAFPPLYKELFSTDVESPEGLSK
#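 Stably transfected Drosophila Schneider cells are the test system, with ROR gamma fused to Gal4 and luciferase under UAS control; luminescence is read after 20 hr of 700 uM copper sulfate induction at ambient temperature.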
# ATXN2 expr inh – inhibitors of ATXN2 expression. HEK-293 ATXN2-luciferase reporter, luminescence, 24 h. Potency, µM (highest dose often 57 µM), usual class: inhibitors. hit rate 0.72% among 360,000; note: nearly all actives have a fitted effect of over 55% in size
#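 ATXN2-luciferase reporter cells (luciferase flanked by upstream and downstream ATXN2 gene portions) were treated 24 h at 37 °C with compounds at up to 57 uM. SteadyGlo luminescence gave expression; GF-AFC fluorescence gave viability.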
# Gal4-VP16 FLuc – Gal4-VP16 reporter inhibition counter-screen; Drosophila S2 Gal4-VP16 UAS-luciferase, luminescence, 20 h; Potency, µM (top dose mostly 53.6 µM), actives largely listed as inhibitors; hit rate 3.5% among 310,000; AID 2546;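 note: Gal4-VP16 expression switched on by copper sulfate through the metallothionein promoter; nearly all actives have a fitted effect of over 50% in size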
# S2 tox – viability counter-screen for ATXN expression inhibitors | S2 cells (HEK-293 line with an ATXN2-luciferase reporter) viability, CellTiter-Fluor protease fluorescence, 24 h | Potency, µM (doses to about 56.7 µM), usual class: cytotoxic | hit rate 0.49% among 400,000 | AID 651635; note: nearly all actives have a fitted effect of over 40% in size
# TGFb inhibitor – inhibitors of TGF-b signaling; HepG2 CAGA-GFP TGF-b/SMAD3 reporter, GFP fluorescence, 18 h; TGF-beta stimulated, 500 pg/mL final; Potency, µM (titrated, usually from 46.1 µM), actives largely listed as inhibitors; hit rate 1.2% among 410,000; note: nearly all actives have a fitted effect of over 65% in size
#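 HEPG2 CAGA-GFP cells (1000/well, DMEM with 1% FBS) were pre-incubated 2 h at 37 degrees C, given compound by pin tool, then stimulated with TGF-beta at 500 pg/mL final for 18 h before per-cell GFP fluorescence imaging.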
# Numbers stand for hits; 0 = inactive; ? = inconclusive; - = not tested or not shown; [ ] = dose if it differs, or a comment. Hits are enriched below; roughly 6.3% of the tested compounds scored in any of these assays. Calls come from the whole dose curve; as a rule, active = well fitted curve in the direction sought with a large enough effect; inconclusive = small, poorly fitted or top-dose-only effect, or another doubt; inactive = no such curve, though single readings can be large; an effect the other way counts as inactive or inconclusive.
SMILES,HepG2 viability,RORg inh,ATXN2 expr inh,Gal4-VP16 FLuc,S2 tox,TGFb inhibitor
CCCn1c(=S)[nH]c2cc(OC)c(OC)cc2c1=O,0,3.2µM,0,7.9µM,0,0
CCOc1ccc(/C=N/n2c(C3CCCCC3)n[nH]c2=S)cc1,0,4µM,0,?,0,?
COCCCn1c(=N)c(C(=O)NCc2cccnc2)cc2c(=O)n3cccc(C)c3nc21,0,-,-,-,-,-
CCc1nc2ccc(C(=O)N3CCN(C(C)=O)CC3)cn2c1N(C=O)Cc1ccc(OC)cc1,0,-,0,-,0,0
CCC(=O)NNc1nc2c(Cl)cccc2s1,0,?,0[11.3 µM],0,0,0
NC(=S)N=Nc1c(O)[nH]c2ccccc12,0,20µM,0,0,0,0
O=C(NC(=S)Nc1cccc(Cl)c1N1CCOCC1)c1cccs1,0,3.2µM,-,18µM,0,0
CCOC(=O)c1cnc(-n2nc(C)cc2C)nc1NNc1nc(-c2ccccc2)cc(-c2ccccc2)n1,0,0.794µM,?,0.708µM,0,0
CCOC(=O)c1nnn(CC(=O)Nc2cc(C)cc(C)c2)c1C(=O)OCC,0,-,0,-,0,?
Oc1ccc(/C=N/n2cc(-c3ccccc3)[nH]c2=S)cc1,0,7.9µM,0,0,0,0
O=C(CCCCCn1c(=S)[nH]c2ccc(N3CCOCC3)cc2c1=O)NCc1cccc(Cl)c1,0,10µM,0,0,-,0
Oc1cc(Nc2ccccc2)cc2cccnc12,11.2µM,-,31.6µM,-,?,31.6µM
COc1cc(S(=O)(=O)Nc2ccccc2)ccc1N=Cc1c(C)[nH]n(-c2ccc(C)cc2)c1=O,-,0,-,0,-,-
S=C(Nc1ccc2nsnc2c1)N1CCCC1,0,7.9µM,0[11.3 µM],11µM,0,0
S=C(NCCc1ccccc1)Nc1ccc(Nc2ccccc2)cc1,0,5.01µM,0[11.3 µM],12.6µM,0,?
COc1ccc(C(=O)NC23CC4CC(CC(C4)C2)C3)cc1OC,0,0[1.91 µM],0,0,0,0
CC(=O)N1CCc2c(sc(NC(=O)Cc3ccc(F)cc3)c2C#N)C1,0,0,-,0,0,0
O=C(NC(=S)Nc1ccccc1Br)C1CCCCC1,0,-,0,-,0,0
COc1cc(=O)n2c(c1C(=O)NCc1ccco1)CCN(Cc1ccc3nsnc3c1)CC2,-,-,-,-,0,-
C=CCOc1ccccc1CNc1ccc2c(c1)OCCO2,0,4.5µM,?,?,0,?
COC(=O)c1c(NC(=O)C(C)(C)C)sc2c1C(C(=O)OC)CC2 (configuration not stated),0,0,0,0,0,0
Cc1cccc(CNc2cc(-c3cccc(C#N)c3)ncn2)c1,-,0,-,13µM,-,-
O=C(Nc1cccc(-c2csc(Nc3cccc(C(F)(F)F)c3)n2)c1)c1ccccc1,0,?,?,0,25µM,?
O=C(/C=C/c1cccc([N+](=O)[O-])c1)NCCSCc1ccc(Cl)cc1Cl,0,?,?,0,0,12.6µM
CC1=C(C(=O)OCc2ccccc2)C(c2ccc(Cl)cc2)NC(=O)N1CCCC(=O)O (configuration not stated),0,16µM,0,0,0,0
SMILES,HepG2 viability,RORg inh,ATXN2 expr inh,Gal4-VP16 FLuc,S2 tox,TGFb inhibitor
Cc1cccc(Cn2c(NCC(C)O)nc3c2c(=O)n(C)c(=O)n3C)c1 (configuration not stated),0,0,0,?,0,0
CC(C)C[C@H](NC(=O)c1nc[nH]c1C(=O)NCc1ccc(CNC(=O)OC(C)(C)C)cc1)C(=O)OCc1ccccc1,0,11µM,0,?,?,0
Nc1ncc(S(=O)(=O)N2CCN(c3ccccc3)CC2)cn1,0,-,-,-,-,0
C[C@H](CO)N1C[C@H](C)[C@H](CN(C)CC2CCCCC2)Oc2ccc(NS(=O)(=O)c3ccc(F)cc3)cc2CC1=O,0,-,?,-,28.2µM,?
O=C(c1ccoc1)N1CCN(c2cc(-c3ccccc3)nc3cc(-c4ccccc4)nn23)CC1,0,-,?,-,?,?
O=C(NCCc1ccc(F)cc1)C(=O)Nc1cc2c3c(c1)CC(=O)N3CCC2,0,-,0,-,0,0
NS(=O)(=O)c1ccc(CCNc2ncnc3sccc23)cc1,0,?,?,3.98µM,0,0
Cc1cc(C(=O)N/N=C\c2cc(C(C)(C)C)ccc2O)n[nH]1,0,2.2µM,?,5.6µM,0,0
CC(C)n1cc(/C=N/NC(=O)COc2cccc3cccnc23)c2ccccc21,0,?,0,?,?,0
COc1cccc(C(=O)NCC[N+](C)(C)C)c1,-,-,0,-,0,-
COc1ccc([C@H]2/C=C\CN(C(=O)C3CCCC3)[C@@H](C)C(=O)N2Cc2ccc(F)cc2)cc1,0,-,?,-,20µM,0
C=CCOc1c(Br)cc(/C=N/NC(=O)Cc2ccc(C(F)(F)F)cc2[N+](=O)[O-])cc1OC,0,?,?,18µM,?,0
NNc1nc(-c2ccccc2)c2ccccc2n1,0,7.94µM,0,?,-,0
CCOc1ccc(CC(=O)Nc2c(C(=O)c3ccc(C)cc3)oc3ccccc23)cc1OCC,0,-,0,-,0,0
O=C(CCN1C(=O)/C(=C\c2cccs2)SC1=S)Nc1ccc(C(=O)O)cc1,0,0,0,0,0,0
Cc1cccc(NC(=O)c2cn(-c3ccccc3)nc2-c2ccccc2)c1C,0,-,0,-,?,?
COC(=O)c1ccc2nc(NC(=O)C3CCCCC3)sc2c1,0,0,0,0,0,0
O=C(CSc1nc2ccccc2c(=O)[nH]1)Nc1ccc([N+](=O)[O-])cc1,0,-,0,-,0,0
CC(=O)N/C(N)=N/c1nc2cc([N+](=O)[O-])ccc2o1,0,0,0,0,?,0
N#CCCN(CCC#N)S(=O)(=O)c1ccc(C(=O)Nc2nnc(C3=COCCO3)o2)cc1,0,0,-,0,0,0
CC1=CC(C)(C)N2C(=O)C3(NCCc4c3[nH]c3ccccc43)c3cc(C)cc1c32 (configuration not stated),0,0,0,0,22µM,?
O=C(NC(=S)Nc1cccc(Cl)c1N1CCCCC1)c1ccco1,0,3.98µM,0,7.08µM,0,?
